The results in this text go back to PubChem BioAssay (NCATS).

Several values for one entry are separate records, joined by “and”; a condition that tells them apart may be missing. Equal entries are not always repeated. Inconclusive results are not listed. Where a structure was tested more than once in an assay, its records may differ in their call. Activity calls are given as the source filed them. Calls come from the whole dose curve.
Potency is the fitted concentration of half-maximal effect.

Chain of Cytochrome P450 1A2 (Homo sapiens) (P05177 whole entry, looked up): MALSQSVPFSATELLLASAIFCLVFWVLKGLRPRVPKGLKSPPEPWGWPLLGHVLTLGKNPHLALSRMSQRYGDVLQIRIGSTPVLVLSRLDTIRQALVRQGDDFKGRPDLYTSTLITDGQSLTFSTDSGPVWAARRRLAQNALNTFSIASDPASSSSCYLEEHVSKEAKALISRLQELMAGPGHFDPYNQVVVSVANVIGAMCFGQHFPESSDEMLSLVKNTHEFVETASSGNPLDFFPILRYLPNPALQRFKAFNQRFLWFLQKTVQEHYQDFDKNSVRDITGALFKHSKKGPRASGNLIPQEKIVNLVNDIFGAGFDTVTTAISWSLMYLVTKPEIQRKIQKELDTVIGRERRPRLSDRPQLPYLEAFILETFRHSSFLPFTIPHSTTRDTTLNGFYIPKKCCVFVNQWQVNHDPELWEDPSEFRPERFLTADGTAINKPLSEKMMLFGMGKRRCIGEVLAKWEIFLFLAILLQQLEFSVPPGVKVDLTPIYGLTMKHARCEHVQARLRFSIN

The test addresses Cytochrome P450 1A2 (Homo sapiens) (UniProt P05177). Put plainly: p450-cyp1a2 (AID 410).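 For activity change, negative = inhibition: -100% = full effect of reference inhibitor.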 Conditions: recombinant CYP1A2, luciferin-ME demethylation, luminescence; series mostly up to 57 µM; activity change, negative = inhibition: at the top concentration. The procedure: The P450 gene superfamily is involved in metabolism and the clearance of xenobiotics. This assay used human CYP1A2 to measure the demethylation of luciferin 6' methyl ether (Luciferin-ME; Promega-Glo) to luciferin. The luciferin is then measured by luminescence after the addition of a luciferase detection regeant. Luciferin-ME concentration in the assay was equal to its Km for CYP1A2.
NCGC Assay Protocol Summary:
Two uL of enzyme and substrate mix (final concentrations: 20nM CYP1A2, 100uM Luciferin-ME, 100mM KPO4) were dispensed into a white, solid bottom 1536-well microtiter plate. 23nL of compound was transferred by a pin tool. The plate was incubated at room temperature for 10 min. Two uL of an NADPH regeneration solution (Promega supplied reagent) was dispensed and the reaction was allowed to continue for 60 min at room temperature. Then the reaction was stopped by reconstituted detection reagent. After another 20 min of incubation the plate was read on the ViewLux (Perkin Elmer) at 60 sec exposure and 2x2 binning. This protocol was carried out with Promega-Glo reagents and further information can be found at http://www.promega.com/tbs/tb325/tb325.pdf. Data were normalized to the to AC100 inhibition (57 uM furafylline).
As to `OC[C@H]1NC[C@@H](O)[C@@H](O)[C@H]1O`, the “activity change, negative = inhibition” value is -6.8% (inactive).
As for `COc1ccccc1N1CCN(C[C@@H](C(=O)NC(C)(C)C)c2ccccc2)CC1`, the Potency was 0.631 µM (active).
Same read-out and setting: then `CSc1nc(NC2CCCC2)c([N+](=O)[O-])c(NC2CCCC2)n1`, with 3.98 µM (active); and `CC(C)=CCC/C(C)=C/CC/C(C)=C/CSc1ccccc1C(=O)O`, with 12.6 µM (active); and `N[C@@]1(C(=O)O)CN[C@H](C(=O)O)C1`, with 31.6 µM (active).
For `NC(N)=Nc1ccc(Cl)cc1`, the “activity change, negative = inhibition” value was -11.9% (inactive).
Turning to `Cc1nc2c(O)cccc2c(=O)[nH]1`, the Potency is 15.8 µM (active).
With `C=CCN1CCc2cc(O)c(O)cc2[C@H](c2ccccc2)C1`, the Potency entry was “inactive”.
In the case of `CCNCCCNCCCNCCCNCC`, the “activity change, negative = inhibition” value is -9.8% (inactive).
On to `NC[C@](O)(CS(=O)(=O)O)c1ccc(Cl)cc1`, for which the Potency entry is “inactive and 31.6 µM (active)”.
Regarding `CCCCC#Cc1nc(NC)c2ncn([C@@H]3O[C@@H](CO)[C@H](O)[C@H]3O)c2n1`, the Potency is 31.6 µM (active).
As to `O=C(NCCCN1CCCCCC1)[C@@H](c1ccccc1)C1CCCCC1`, the Potency was 31.6 µM (active).
For the compound `CC(C)Oc1ccc2c(=O)c3cc(C(=O)O)ccc3oc2c1`, the “activity change, negative = inhibition” value was -20.5% (inactive).
Consider `CCCCCN=c1ccn(Cc2ccccc2)c2ccccc12`, for which the Potency is 25.1 µM (active).
Regarding `N#Cc1cc2[nH]c(=O)c(=O)[nH]c2cc1[N+](=O)[O-]`, the Potency is 31.6 µM (active).
For the compound `Cc1cccc(/C=C\c2ccccc2)n1`, the Potency was 631 nM (active) and 398 nM (active).
Turning to `CC(C)(C)c1ccc(S(=O)(=O)/C=C\C#N)cc1`, the Potency was 3.98 µM (active) and 1.58 µM (active).
Same read-out and setting: the same measure for `COc1ccccc1NC(=O)Nc1nc(-c2cccnc2)nc2ccccc12`: 2.51 µM (active).
Turning to `CC(C)C[C@H]1C(=O)N2CCC[C@@H]2[C@]2(O)O[C@](NC(=O)[C@@H]3C=C4c5cccc6[nH]c(Br)c(c56)C[C@H]4N(C)C3)(C(C)C)C(=O)N12`, the “activity change, negative = inhibition” value is -8.8% (inactive).
For the compound `CCCn1c(=O)c2[nH]c(-c3ccc(OCC(=O)Nc4ccc(C#N)cc4)cc3)nc2n(CCC)c1=O`, the Potency was 31.6 µM (active).
With `CCCn1c(=O)c2[nH]c(-c3ccccc3)nc2n(CCC)c1=O`, the Potency is 0.0794 µM (active).
With `Cc1sc(N)c(C(=O)c2cccc(C(F)(F)F)c2)c1C`, the Potency is 15.8 µM (active).
On the same count and under the same terms, the same measure for `CC(C)NC[C@@H](O)COc1ccccc1-n1cccc1`: 3.98 µM (active).
For `NS(=O)(=O)c1cccc2c1c([N+](=O)[O-])cc1[nH]c(=O)c(=O)[nH]c12`, the “activity change, negative = inhibition” value was -32.8% (inactive).
Regarding `CC(=O)NCCc1c(Cc2ccccc2)[nH]c2ccccc12`, the Potency is 12.6 µM (active).
As to `O=C(Nc1ccccc1)[C@@]12C[C@@H]1/C(=N/O)c1ccccc1O2`, the Potency is 2.51 µM (active).
On to `c1cc2c(cc1C1CCCCC1)c1c3n2CCN[C@H]3CCC1`, for which the Potency was 15.8 µM (active).
For `C[N+]1(C)CCc2cc3c(cc2[C@@H]1[C@@H]1C(=O)Oc2c1ccc1c2OCO1)OCO3`, the Potency entry is “inactive and 1.26 µM (active)”.
Same read-out and setting: then `C=C[C@H](N)CCC(=O)O`, with “inactive”.
Turning to `CN1CCN(CCC=C2c3ccccc3Sc3ccc(S(=O)(=O)N(C)C)cc32)CC1`, the “activity change, negative = inhibition” value was -7.3% (inactive).
Consider `O=C(Cc1ccccc1)Nc1nc2ccc(Cl)cc2c2nc(-c3ccco3)nn12`, for which the Potency is 0.2 µM (active).
Turning to `CC[C@]1(O)C[C@@H]2CN(CCc3c([nH]c4ccccc34)[C@](C(=O)OC)(c3cc4c(cc3OC)N(C)[C@H]3[C@](O)(C(=O)OC)[C@@H](C(=O)OC)[C@@]5(CC)C=CCN6CC[C@@]43[C@@H]65)C2)C1`, the “activity change, negative = inhibition” value was -17.5% (inactive).
Turning to `c1ccc2oc(C3=NCCN3)cc2c1`, the Potency was 5.01 µM (active).
On to `Nc1c(S(=O)(=O)O)cc(Nc2ccc(Nc3nc(Cl)nc(Nc4ccc(S(=O)(=O)O)cc4)n3)c(S(=O)(=O)O)c2)c2c1C(=O)c1ccccc1C2=O`, for which the Potency is 15.8 µM (active).
With `COCCNC(=O)COc1ccc(OCCNC[C@@H](O)COc2ccccc2)cc1`, the “activity change, negative = inhibition” value was -35.6% (inactive).
For the compound `C[C@]12CC3CC(N)(C1)C[C@@](C)(C3)C2`, the “activity change, negative = inhibition” value was -0.6% (inactive).
`COc1cc2nc(N3CCN(C(=O)[C@H]4CCCO4)CC3)nc(N)c2cc1OC`: the “activity change, negative = inhibition” value was -13.5% (inactive).
Turning to `CC[N+](CC)(CC)CCOc1ccc(/C=C\c2ccccc2)cc1`, the Potency is 31.6 µM (active).
`S=C(Nc1ccccc1)Nc1nccs1`: the Potency was 0.794 µM (active).
With `COc1ccc(NS(=O)(=O)c2ccc(I)cc2)cc1N1CCN(C)CC1`, the “activity change, negative = inhibition” value was 5.4% (inactive).
